Compound activity as filed in PubChem.
An excerpt weighted towards active compounds, which were near 11% of everything screened.
G9a block – inhibitors of human histone lysine methyltransferase G9a | 350,000 tested, 8.8% active | Potency, µM (titrated, usually from 102 µM), for inactives: at the top dose activity, negative = inhibition, actives largely listed as inhibitors | Q96KQ7 | G9a H3K9 monomethylation, AlphaScreen, 2 h | AID 504332; note: potency is the fitted concentration of half-maximal effect; % is set by controls: 0 for no effect and ±100 for the full control effect; nearly all actives have a fitted effect of over 75% in size
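Methyltransferase reactions run at room temperature for 2 h (20 nM enzyme, 500 nM biotin-H3K9 peptide, 20 uM SAM) after a 15 min compound preincubation; product detected by AlphaScreen beads and anti-H3K9me1 antibody.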
HP1b binding inh – HP1-beta chromodomain-methylated histone interaction inhibition | Potency, µM (top dose mostly 114 µM), without a hit: at the top dose activity change, negative = inhibition, actives largely listed as inhibitors | 390,000 tested, 0.56% active | P83916 | AID 540317 | AlphaScreen HP1-beta / biotin-H3K9me3 peptide binding; note: potency is the fitted concentration of half-maximal effect; nearly all actives have a fitted effect of over 70% in size
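Compound inhibition of the preformed complex between 50 nM HP1-beta and 50 nM biotinylated H3K9me3 peptide was read by AlphaScreen. Buffer was PBS pH 7.4 with 0.01% Tween-20. Incubations ran 30 min at room temperature, with 10 ug/mL donor/acceptor beads.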
BAZ2B inh – blocks human BAZ2B | Q9UIF8 | AlphaScreen BAZ2B-H3K14Ac peptide displacement | Potency, µM (series often up to 114 µM), for inactives: at the top dose activity change, negative = inhibition, actives largely listed as inhibitors | 360,000 tested, 4.4% active | AID 504333; note: potency is the fitted concentration of half-maximal effect; % is set by controls: 0 for no effect and ±100 for the full control effect; nearly all actives have a fitted effect of over 60% in size
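AlphaScreen luminescence quantifies BAZ2B engagement of H3K14Ac peptide; the protein and biotinylated peptide are both at 50 nM final, buffer PBS pH 7.4 with 0.01% Tween-20, all steps at room temperature.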
PI5P4K alpha inh – blocks human PI5P4K alpha kinase activity; P48426; PI5P4Kalpha enzyme, ADP-Glo luminescence, 60 min; stronger effect = lower value; max response, %; 330,000 tested, 1.2% active; AID 652105; active = max response of -50% or lower; inconclusive = between -30% and -50%; inactive = -30% or higher; note: value at the top dose of about 77 µM; % is set by controls: 0 for no effect and ±100 for the full control effect
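Single end-point luminescence (ADP-Glo) quantified ADP from PI5P4Kalpha turnover; ATP 5 microM final, 1 h at RT, 0.1% CHAPS and 0.28 mM EGTA in HEPES pH 7.4.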
L3MBTL1 block – inhibitors of human L3MBTL1; Q9Y468; AlphaScreen L3MBTL1–H3K9me1 peptide binding; Potency, µM (doses to about 57.1 µM), for the others: at the top dose activity, negative = inhibition, hits mostly inhibitors; 230,000 tested, 0.66% active; note: potency is the fitted concentration of half-maximal effect; % is set by controls: 0 for no effect and ±100 for the full control effect; nearly all actives have a fitted effect of over 60% in size
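AlphaScreen assay: L3MBTL1 (50 nM final) was preincubated 30 min at room temperature with biotinylated H3(1-15)K9me1 peptide (75 nM final), then 30 min with library compounds; streptavidin donor and nickel chelate acceptor beads (10 ug/mL final) added, 30 min dark.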
JMJD2A Tudor inh – inhibitors of human JMJD2A Tudor domain; O75164; AlphaScreen JMJD2A-Tudor / H3K4me3 peptide binding; Potency, µM (series often up to 114 µM), without a hit: at the top dose activity change, negative = inhibition, usual class: inhibitors; 390,000 tested, 4.4% active; note: potency is the fitted concentration of half-maximal effect; % is set by controls: 0 for no effect and ±100 for the full control effect; nearly all actives have a fitted effect of over 50% in size
Target sequence (O75164 whole entry, looked up, the tested form may be a part): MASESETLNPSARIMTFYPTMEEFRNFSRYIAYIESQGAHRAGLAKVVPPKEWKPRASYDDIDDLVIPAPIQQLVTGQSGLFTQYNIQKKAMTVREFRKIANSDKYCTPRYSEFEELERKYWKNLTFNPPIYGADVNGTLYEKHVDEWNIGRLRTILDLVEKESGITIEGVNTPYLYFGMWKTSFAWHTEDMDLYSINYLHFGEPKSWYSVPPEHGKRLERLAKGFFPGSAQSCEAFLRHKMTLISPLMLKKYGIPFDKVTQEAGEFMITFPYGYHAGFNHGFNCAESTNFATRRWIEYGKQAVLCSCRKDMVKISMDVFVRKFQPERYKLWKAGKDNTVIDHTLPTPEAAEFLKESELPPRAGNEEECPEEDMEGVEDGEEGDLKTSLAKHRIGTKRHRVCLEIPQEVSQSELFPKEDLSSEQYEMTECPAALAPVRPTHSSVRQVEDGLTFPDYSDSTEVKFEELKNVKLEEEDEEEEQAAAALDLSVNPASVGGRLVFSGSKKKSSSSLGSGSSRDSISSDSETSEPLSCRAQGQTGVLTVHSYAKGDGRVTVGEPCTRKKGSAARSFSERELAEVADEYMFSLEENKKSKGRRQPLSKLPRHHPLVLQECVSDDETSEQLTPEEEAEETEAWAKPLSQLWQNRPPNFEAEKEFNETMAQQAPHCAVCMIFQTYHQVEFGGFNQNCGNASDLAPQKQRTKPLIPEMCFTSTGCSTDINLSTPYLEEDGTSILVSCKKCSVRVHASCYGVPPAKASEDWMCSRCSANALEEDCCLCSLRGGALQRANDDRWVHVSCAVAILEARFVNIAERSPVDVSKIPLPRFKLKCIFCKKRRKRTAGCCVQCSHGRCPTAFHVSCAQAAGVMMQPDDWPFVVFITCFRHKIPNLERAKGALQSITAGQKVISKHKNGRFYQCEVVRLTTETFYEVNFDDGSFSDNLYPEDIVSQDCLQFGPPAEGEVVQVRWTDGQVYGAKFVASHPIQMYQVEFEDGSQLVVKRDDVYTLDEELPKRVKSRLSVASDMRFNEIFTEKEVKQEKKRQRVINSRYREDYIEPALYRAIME
Starred values were filed as active, the others as inactive; ? = inconclusive; · = no result given; ! = not active in a repeat; [ ] = another dose, or the depositor's remark. Unless noted, calls come from the whole dose curve; as a rule, active = well fitted inhibition curve with a large enough effect; inconclusive = small, poorly fitted or top-dose-only effect; inactive = no such curve, though single readings can be large or run the other way.

SMILES	G9a block	HP1b binding inh	BAZ2B inh	PI5P4K alpha inh	L3MBTL1 block	JMJD2A Tudor inh
Cc1ccc(-c2nc(CS(=O)CC(=O)N3CCN(c4ccc(F)cc4)CC3)c(C)o2)cc1 (stereo not given)	14.1µM*!	46.5%	28.2µM*!	5.1	·	?
COc1ccc(C)cc1NC(=O)C1CCCN1S(=O)(=O)c1ccccc1F (stereo not given)	8.91µM*	42.3%	11.4%	1.3	6.6%	4.4%
CN(C(=O)CSc1n[nH]c(=O)[nH]c1=O)c1ccccc1	·	33.2%	·	-9.0	-2.9%	-11.7%
CCN1CCCC1CNC(=O)c1ccc2c(c1)NC(=O)/C(=C\c1ccccc1Cl)S2 (stereo not given)	·	·	·	-12.7	·	·
COC(=O)C1=C(C)N(Cc2ccc(C)cc2)C(=O)C1	-8.3%	24.9%	1.3%	·	-2.7%	-0.7%
C/C=C1\COC(C(=O)NCCN2CCOCC2)(C(F)(F)F)C=C1C=C(C)C (stereo not given)	·	40.6%	·	·	·	-18.6%
CC(=O)c1cccc(NC(=O)C2C3C=CC(C3=C(c3ccccc3)c3ccccc3)C2C(=O)O)c1 (stereo not given)	50.1µM*	6.3%	?	-1.2	-15.0%	?
CN(C)CCNC(=O)c1cccc2ccc(-c3ccc(-c4ccccc4)cc3)nc12	·	-13.1%	·	?	·	56.2µM*
Cc1cc(C(=O)NP(=O)(N2CCOCC2)N2CCOCC2)c(C)n1-c1ccc(Br)cc1	50.1µM*	-1.3%	?	-5.2	-5.7%	-28.7%
CSc1nc(O)c(C(c2ccc(C)cc2)c2c(O)nc(SC)[nH]c2=O)c(=O)[nH]1	39.8µM*	15.1%	-21.0%	-27.5	-2.4%	-14.8%
COCCn1c(-c2ccco2)csc1=Nc1cccnc1	?	-11.2%	?	·	·	89.1µM*
Cc1ccc(S(=O)c2ccc([N+](=O)[O-])c3nonc23)cc1 (stereo not given)	·	·	·	-99.9*	·	·
O=C(/C=C/c1ccco1)NCC1(c2ccccc2)CCCC1	11.2µM*	17.2%	-28.3%	-0.8	0.4%	-3.7%
CCS(=O)(=O)c1nc(S(=O)(=O)c2ccc(C)cc2)c(NCc2ccccn2)s1	2.1%	19.4%	12.3%	-10.4	·	-13.1%
CCOc1ccccc1NC(=O)c1sc2nc3n(c(=O)c2c1C)CCCCC3	-1.2%[59 µM]	5.8%	5.1%	·	·	-12.2%
CCN(CC)S(=O)(=O)c1cc(NC(=O)C2CCN(c3ncnc4sc(C)c(C)c34)CC2)ccc1Cl	44.7µM*	34.3%	-17.1%	8.8	-4.0%	-24.1%
Cc1ccccc1C(=O)c1cccn1CC(=O)NCCN1CCN(c2cccc(C)c2C)CC1	-6.4%[59 µM]	?	?	-0.6	·	50.1µM*
CCn1cc(C(=O)N2CCN(c3ccccc3)CC2)c(=O)c2cc(S(=O)(=O)N(C)C3CCCCC3)ccc21	-29.9%[59 µM]	18.6%	·	·	·	?
O=C(CSc1n[nH]c(-c2ccccc2)n1)N1CCN(c2ccccc2F)CC1	10.2%[59 µM]	11.5%[57 µM]	-2.2%	·	·	-16.2%
C/C(=N\Nc1cccc2cccnc12)c1ccccn1	14.1µM*	?	?	-1.4	13.1%	?
CCc1ccc(-c2cn3c(n2)SCC3)cc1	44.7µM*	-1.1%	?	-3.3	-23.1%	-23.9%
CCCOc1ccc2nc(C)c(CCC)c(SC(=N)N)c2c1	39.8µM*	28.6%	?	-4.5	-13.0%	?
COc1ccc(S(=O)(=O)N2CCCCCC2)cc1C(=O)N1CCN(c2ccc(F)cc2)CC1	·	14.9%	·	-7.2	·	-25.2%
CCN(CC)CCNC(=O)c1ccc2c(=O)n3nc(Nc4ccccc4)sc3nc2c1	1.0%[59 µM]	-5.4%	-11.3%	·	·	-25.0%
CCC(=O)Nc1nc2ccc(S(C)(=O)=O)cc2s1	-11.2%[59 µM]	57.9%	4.1%	-18.4	4.4%	14.8%
COc1cccc(C2=CC(c3ccc(OC)c(OC)c3)NC(=S)N2)c1 (stereo not given)	·	46.3%	?	1.4	-4.3%	-18.5%
CCOc1ccc2nc(N(Cc3cccnc3)C(=O)c3ccc4c(c3)OCCO4)sc2c1	-1.1%[59 µM]	27.7%[57 µM]	1.3%	·	·	-9.7%
